Giardia kill: Giardia lamblia killing | Giardia lamblia trophozoite viability | 340,000 compounds, 0.15% hits | activity change, % at 7.66 µM, hits read low; in the data active means activity change below about -80%; inconclusive means between about -30% and that limit;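 further: parasites exposed to compound for two days anaerobically before the ATP read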
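Compounds were tested on trophozoites seeded at 100 cells/well and held 48 hrs at 37 deg C anaerobically. An ATP-based luminescent kit measured the remaining live cells.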
TDP1 block: inhibitors of human tyrosyl-DNA phosphodiesterase TDP1. recombinant TDP1, AlphaScreen DNA substrate cleavage. Potency, µM (top dose mostly 130 µM), actives largely listed as inhibitors. 350,000 compounds, 0.28% hits. AID 485290; further: nearly all actives have a fitted effect of over 40% in size
Target sequence (Q9NUW8 whole entry, looked up): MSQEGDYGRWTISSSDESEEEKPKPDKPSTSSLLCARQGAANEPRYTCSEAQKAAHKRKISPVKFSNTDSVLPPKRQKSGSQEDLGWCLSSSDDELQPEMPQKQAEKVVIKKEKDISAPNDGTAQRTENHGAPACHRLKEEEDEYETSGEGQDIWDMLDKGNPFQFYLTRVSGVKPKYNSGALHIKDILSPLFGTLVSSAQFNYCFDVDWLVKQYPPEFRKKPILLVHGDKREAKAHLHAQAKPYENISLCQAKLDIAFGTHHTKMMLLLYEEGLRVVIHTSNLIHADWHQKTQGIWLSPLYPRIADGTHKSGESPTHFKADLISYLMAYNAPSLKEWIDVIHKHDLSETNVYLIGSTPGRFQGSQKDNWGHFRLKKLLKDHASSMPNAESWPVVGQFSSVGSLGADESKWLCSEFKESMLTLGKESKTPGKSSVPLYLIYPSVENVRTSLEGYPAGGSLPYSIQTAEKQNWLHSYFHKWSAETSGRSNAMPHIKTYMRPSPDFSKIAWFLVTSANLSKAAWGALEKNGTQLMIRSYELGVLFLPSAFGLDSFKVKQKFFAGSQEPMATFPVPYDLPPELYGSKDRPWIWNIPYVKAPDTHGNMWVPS
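AlphaScreen read-out: signal falls as enzyme removes the 3' tyrosine-FITC from a 5'-biotinylated DNA oligo (15 nM, 5 min, RT). Enzyme was E. coli-made recombinant Tdp1 at 1 nM, exposed to compound for 15 min beforehand; beads 10 ug/ml, 10 min.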
TDP1 cell CPT: DT40-hTDP1 cell growth loss with CPT | chicken DT40 Tdp1-/-;hTDP1 cells + 20 nM CPT, ATP luminescence, 48 h | Potency, µM (highest dose often 46.2 µM), usual class: inhibitors | 420,000 compounds, 12% hits | AID 686979; further: nearly all actives have a fitted effect of over 55% in size
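Chicken DT40 Tdp1-/- cells complemented with human TDP1, 400 cells/well, exposed to compounds plus 20 nM camptothecin for at least 48 h at 37 C; viability read as ATP content by CellTiter-Glo luminescence.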
IL-1B inflam inh: inhibitors of inflammasome signaling (IL-1 beta secretion). THP-1 LPS/ATP IL-1B secretion, AlphaLISA, 16 h; active compounds read low. activity change, % at 57.5 µM. 360,000 compounds, 4.7% hits; in the data active means activity change below about -50%; inconclusive means mostly about -30% to -49%
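Secreted IL-1B measured by AlphaLISA bead assay after 16 h compound exposure of THP-1 cells; compounds (final up to 57.5 uM) added 1 h before LPS (250 ng/mL) and ATP (1.25 mM) stimulation; lower signal means less secretion.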
DT40 TDP1 no CPT: qHTS for Inhibitors of human tyrosyl-DNA phosphodiesterase 1 (TDP1): qHTS in cells in absence of CPT; DT40 Tdp1-/- hTDP1 cells, no CPT, ATP luminescence, 48 h; Potency, µM (titrated, usually from 46.2 µM), actives largely listed as inhibitors; 420,000 compounds, 15% hits; further: nearly all actives have a fitted effect of over 55% in size
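Growth of hTDP1-complemented DT40 Tdp1-knockout cells is measured by ATP luminescence after at least 48 hr compound exposure at 37 °C, with DMSO substituting for the 20 nM CPT used in the parallel screen.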
ELG1 DNA repair: ELG1-dependent DNA repair inhibition. HEK293T ELG1-luciferase reporter, luminescence, 16 h; DNA damage induced by 5-fluorouridine. Potency, µM (highest dose often 46.1 µM), most hits filed as inhibitors. 330,000 compounds, 2.3% hits. AID 504467; further: nearly all actives have a fitted effect of over 55% in size
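DMSO vehicle served as the neutral condition. Each well held 2,000 cells given 5-fluorouridine plus compound; after 16 hr at 37 °C/5% CO2, ONE-Glo was added and luciferase measured 30 min later.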
A number is an active result; ! = repeats disagree; [ ] = another dose, or the depositor's remark. Compounds with a hit are over-represented: about 19% of the library has one in this group of screens. Unless noted, the call rests on the fitted dose curve; in most records, active means well fitted curve in the direction sought with a large enough effect; inconclusive means small, poorly fitted or top-dose-only effect, or another doubt; inactive means no such curve, though single readings can be large; an effect the other way counts as inactive or inconclusive.

Results for Cc1[nH]n2c(=O)c3c(nc2c1-c1ccc(Cl)cc1)CCC3 ?
Giardia kill: inactive; TDP1 block: inactive; TDP1 cell CPT: 12µM; IL-1B inflam inh: inactive; DT40 TDP1 no CPT: 21µM; ELG1 DNA repair: inactive

Results for Cn1c(=O)n(CCc2ccccc2)c(=O)c2c1nc1n2CCCN1Cc1ccccc1 ?
Giardia kill: inactive; TDP1 block: inactive; TDP1 cell CPT: inconclusive; IL-1B inflam inh: inactive; DT40 TDP1 no CPT: 13µM; ELG1 DNA repair: inconclusive

What do the screens show for `COc1ccccc1C(=O)NC(CCSC)C(=O)NCCCn1nc(C)cc1C` (centres undefined)?
Giardia kill: inactive; TDP1 cell CPT: inactive; IL-1B inflam inh: inactive; DT40 TDP1 no CPT: inactive; ELG1 DNA repair: inactive

What do the screens show for `COC(=O)c1c(C)[nH]c(O)c1C=Nc1ccc(C(C)C)cc1`?
Giardia kill: inactive; TDP1 block: inactive; TDP1 cell CPT: inconclusive; IL-1B inflam inh: -101; DT40 TDP1 no CPT: 18µM; ELG1 DNA repair: inconclusive

What do the screens show for `C[C@H](c1ccccc1)n1nnc(COCc2ccccc2)c1C#CCOCc1ccccc1`?
Giardia kill: inactive; TDP1 block: inactive; TDP1 cell CPT: inconclusive; IL-1B inflam inh: inactive; DT40 TDP1 no CPT: inconclusive; ELG1 DNA repair: inactive

How did CCCc1ccc(Oc2cc(N3CCOCC3)nc(-c3ccccc3)n2)cc1 do in these assays?
Giardia kill: inactive; TDP1 cell CPT: 29µM; IL-1B inflam inh: inactive; DT40 TDP1 no CPT: inconclusive

Results for COc1ccc(/C=C2\SC(N3CCc4ccccc4C3)=NC2=O)cc1 ?
Giardia kill: inactive; TDP1 block: inactive; TDP1 cell CPT: inconclusive; IL-1B inflam inh: inconclusive; DT40 TDP1 no CPT: inconclusive; ELG1 DNA repair: inactive

How did Cc1ccc(-c2nn(-c3ccccc3)cc2CO)cc1 do in these assays?
Giardia kill: inactive; TDP1 cell CPT: inactive; IL-1B inflam inh: inactive; DT40 TDP1 no CPT: inactive; ELG1 DNA repair: inconclusive

What do the screens show for `CC(C)[C@@H](C(=O)N1CCN(Cc2ccc3c(c2)OCO3)CC1)n1nnc2ccccc2c1=O`?
Giardia kill: inactive; TDP1 block: inactive; TDP1 cell CPT: 21µM; IL-1B inflam inh: inactive; DT40 TDP1 no CPT: 13µM; ELG1 DNA repair: inactive

How did C=CCN=c1scc(-c2ccc(F)cc2)n1/N=C/c1ccccn1 do in these assays?
Giardia kill: inactive; TDP1 block: inactive; TDP1 cell CPT: 2.59µM; IL-1B inflam inh: inconclusive; DT40 TDP1 no CPT: 2.59µM; ELG1 DNA repair: inconclusive

Results for CCOC(=O)c1c(C)[nH]c(C)c1S(=O)(=O)N1CCC(C(=O)N2CCN(c3cc(C)ccc3C)CC2)CC1 ?
TDP1 block: inactive; TDP1 cell CPT: 23µM; DT40 TDP1 no CPT: 23µM

How did COCCN(CCOC)S(=O)(=O)c1ccc(C(=O)Nc2nnc(C3CC3)o2)cc1 do in these assays?
Giardia kill: inactive; TDP1 block: inactive; TDP1 cell CPT: inactive; IL-1B inflam inh: inactive; DT40 TDP1 no CPT: inactive; ELG1 DNA repair: inactive

What do the screens show for `CCn1cc(C(=O)N2CCc3ccccc32)c(=O)c2cc(S(=O)(=O)N3CCCCCC3)ccc21`?
Giardia kill: inactive; TDP1 block: inactive; TDP1 cell CPT: inactive; IL-1B inflam inh: inactive; DT40 TDP1 no CPT: inactive; ELG1 DNA repair: inconclusive

Results for O=C(Nc1ccc(OCC(F)(F)C(F)F)c(C(F)(F)F)c1)c1ccccc1O ?
Giardia kill: inactive; TDP1 block: inactive; TDP1 cell CPT: inconclusive; IL-1B inflam inh: inconclusive; DT40 TDP1 no CPT: 18.4µM; ELG1 DNA repair: inconclusive

Results for Cc1occc1C(=O)NNC(=O)Nc1ccc(Cl)c(Cl)c1 ?
Giardia kill: inactive; TDP1 block: inactive; TDP1 cell CPT: 15µM; IL-1B inflam inh: inactive; DT40 TDP1 no CPT: inconclusive; ELG1 DNA repair: inactive

How did COc1ccc(NC(=O)c2ccc([N+](=O)[O-])cc2[N+](=O)[O-])c(OC)c1 do in these assays?
Giardia kill: inconclusive; TDP1 block: inactive; TDP1 cell CPT: inactive; IL-1B inflam inh: inactive; DT40 TDP1 no CPT: inactive; ELG1 DNA repair: inactive

What do the screens show for `CCOc1ccc(NC(=O)Cc2csc(COc3cccc(C)c3)n2)cc1`?
TDP1 block: inactive; TDP1 cell CPT: inactive; DT40 TDP1 no CPT: inactive

What do the screens show for `CN(C)S(=O)(=O)c1ccc(C(=O)Nc2nnc(Cc3ccccc3)s2)cc1`?
Giardia kill: inactive; TDP1 block: inactive; TDP1 cell CPT: inactive; IL-1B inflam inh: inactive; DT40 TDP1 no CPT: inactive; ELG1 DNA repair: inactive

Results for CCOC(=O)c1cc(-c2ccc(C)cc2)n(CCC(=O)NCc2ccccc2)c1C ?
TDP1 block: inactive; TDP1 cell CPT: inconclusive; DT40 TDP1 no CPT: inconclusive

How did Cc1cnc(C)c(-c2ccc(F)c3c2OC(CNC(=O)Cc2c(C)[nH]c4ccccc24)C3)n1 (centres undefined) do in these assays?
TDP1 cell CPT: inactive; DT40 TDP1 no CPT: inactive

How did CCCCCCCCOC(=O)C1=C(C)Nc2nnnn2C1c1cccs1 (centres undefined) do in these assays?
Giardia kill: inactive; TDP1 block: inactive; TDP1 cell CPT: 16µM; IL-1B inflam inh: inactive; DT40 TDP1 no CPT: 16µM; ELG1 DNA repair: inconclusive

Results for CCN(CC)Cc1ccc(Nc2ccnc3cc(Cl)ccc23)cc1O ?
TDP1 block: inactive; TDP1 cell CPT: 7.31µM; DT40 TDP1 no CPT: 6.51µM

How did O=C(NCc1ccccc1)C1C(c2ccc3c(c2)OCO3)=Nc2ccccc2N1C(=O)c1cccc(C(F)(F)F)c1 (centres undefined) do in these assays?
TDP1 cell CPT: 16.4µM; IL-1B inflam inh: inactive; DT40 TDP1 no CPT: inconclusive

How did CC(C)(C)c1ccccc1OCCOCCNCc1ccccc1 do in these assays?
Giardia kill: inactive; TDP1 cell CPT: 16.4µM; IL-1B inflam inh: -57.4; DT40 TDP1 no CPT: 13µM; ELG1 DNA repair: inactive

Results for CCCCOc1ccc(CNC(=O)c2cnc3sc(N4CCC(C)CC4)nn3c2=O)cc1 ?
TDP1 block: inactive; TDP1 cell CPT: inactive; DT40 TDP1 no CPT: inconclusive

What do the screens show for `CN(C)c1cccc(C(=O)N2CCCC(CCC(=O)N3CCN(c4ccccn4)CC3)C2)c1` (centres undefined)?
Giardia kill: inactive; TDP1 block: inactive; TDP1 cell CPT: inconclusive; IL-1B inflam inh: inactive; DT40 TDP1 no CPT: inconclusive; ELG1 DNA repair: inactive

What do the screens show for `COC(=O)C(Cc1ccccc1)NC(=O)C(CC(C)C)NC(=O)OC(C)(C)C` (centres undefined)?
Giardia kill: inactive; TDP1 block: inactive; TDP1 cell CPT: inactive; IL-1B inflam inh: inactive; DT40 TDP1 no CPT: inactive; ELG1 DNA repair: inactive

How did O=C1[C@H]2[C@H]3[C@H](O)[C@H](O)C/C(=N/OC[C@@H](O)COCc4ccco4)[C@@H]3CC[C@@H]2C(=O)N1C[C@@H]1CCCO1 do in these assays?
TDP1 block: inactive[21 µM]

Results for COc1cccc(C2CC(c3cccc(NS(C)(=O)=O)c3)=NN2C(=O)c2ccccc2)c1OC (centres undefined) ?
Giardia kill: inactive; TDP1 block: inactive; TDP1 cell CPT: 23.1µM; IL-1B inflam inh: inactive; DT40 TDP1 no CPT: 20.6µM; ELG1 DNA repair: inactive

How did Cc1ccc(CN2CCSc3ccc(C(=O)NCCCN4CCOCC4)cc32)cc1 do in these assays?
Giardia kill: inactive; TDP1 block: inactive; TDP1 cell CPT: 21µM; IL-1B inflam inh: -51; DT40 TDP1 no CPT: inconclusive; ELG1 DNA repair: inactive
